The results in this text go back to PubChem BioAssay (NCATS).

What all share (assay): qHTS profiling for inhibitors of Plasmodium falciparum proliferation (AID 504749); note: nearly all actives have a fitted effect of over 60% in size
Conditions in all cases: P. falciparum in erythrocytes, SYBR Green DNA, 72 h; series mostly up to 28.7 µM

For test [1], the system named is CP268. The method in brief:
(§1)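 Infected RBCs, 0.3% parasitemia/2.5% Hct final; cpd 72 h, 37 C, 5% CO2; lysis buffer with saponin/triton/SYBR Green I, o/n RT dark; FI 485/535; norm. to artemisinin (0.29 uM) and DMSO.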

Test [2] deals with CP269. Put shortly: as §1
Test [3] concerns CP286. The method in brief: as §1
In test [4] the test system is CP291. Put shortly:
as §1

Test [5] has as its system CP297. The method in brief:
as §1

The subject of test [6] is CP305. Put shortly: as §1
Test [7] concerns CP315. The method in brief: as §1
The test system of test [8] is CP325. The method in brief: as §1
In test [9] the test system is CP329. Put shortly:
as §1

Test [10] concerns CP335. Put shortly: as §1
Test [11] deals with DFO2036. The method in brief: as §1
In test [12] the test system is DIV30. The method in brief:
as §1

In test [13] the test system is ECU. The method in brief: as §1
The test system of test [14] is FAB9. Put shortly:
as §1

Test [15] concerns HB3. The method in brief:
as §1

For test [16], the system named is ICS. Put shortly: as §1
Test [17] relates to DIV14. Put shortly: as §1
In test [18] the test system is DIV17. Put shortly: as §1
Test [19] deals with Dd2. Put shortly: as §1
The test system of test [20] is GB4. Put shortly: as §1

Each structure is given as a SMILES string. Inconclusive results are not listed. Active and inactive are the calls of the source. Calls come from the whole dose curve; as a rule, active = well fitted inhibition curve with a large enough effect; inconclusive = small, poorly fitted or top-dose-only effect; inactive = flat fitted curve, though single readings scatter.
Potency is the fitted concentration of half-maximal effect.

As to `CC(=O)c1ccc2c(c1)N(CCCN(C)C)c1ccccc1S2`, the Potency result in test [1], in [2], in test [3], in test [4], in test [5] and in [6] was “inactive” in each case. In addition, the Potency result in [7], in test [8], in [9], in [10], in test [11] and in test [12] was “inactive” each time. Further, the Potency entry in test [13], in [14], in test [15] and in test [16] was “inactive” each time.
Turning to `CC1=C(/C=C/C(C)=C/C=C/C(C)=C/C(=O)O)C(C)(C)CCC1`, the Potency result in test [1], in test [2], in test [3], in test [4], in [6] and in test [7] was “inactive” each time. The Potency result in test [8], in [9], in test [10], in [11], in test [17] and in test [18] was “inactive” throughout. The Potency result in test [12], in [19], in [13], in [14], in test [20] and in test [15] was “inactive” throughout. The Potency entry in test [16] was “inactive”.
For the compound `O=c1cc[nH]c(=S)[nH]1`, the Potency result in [1], in [2], in test [3], in test [4], in test [6] and in test [7] was “inactive” in each case. For the same compound, the Potency entry in test [8], in [9], in [10], in test [11], in [17] and in test [18] was “inactive” throughout. Further, the Potency result in test [12], in test [19], in test [13], in test [14], in test [20] and in [15] was “inactive” throughout. In test [16], the Potency result is “inactive”.
With `O=C1O[C@H]([C@@H](O)CO)C(O)=C1O`, the Potency entry in test [1], in test [2], in test [3], in test [4], in test [5] and in [6] was “inactive” in each case. For the same compound, the Potency result in test [7], in test [8], in test [9], in [10], in [11] and in test [17] was “inactive” each time. Moreover, the Potency entry in test [18], in test [12], in test [19], in test [14], in [20] and in test [15] was “inactive” in each case. Moreover, the Potency result in test [16] was “inactive”.
For the compound `CC(=O)Oc1ccc(C2(c3ccc(OC(C)=O)cc3)C(=O)Nc3ccccc32)cc1`, the Potency result in test [1], in test [2], in test [3], in test [4], in test [5] and in test [6] was “inactive” each time. Also, the Potency entry in test [7], in test [8], in test [9], in [10], in test [11] and in test [17] was “inactive” throughout. The Potency result in test [18], in test [12], in [19], in test [13], in test [14] and in [20] was “inactive” in each case. The Potency entry in test [15] and in [16] was “inactive” each time.
Take `CCCOC(=O)c1ccccc1`: the Potency result in [1], in test [2], in test [3], in test [4], in [5] and in test [6] was “inactive” each time. The Potency result in [7], in test [8], in test [9], in test [10], in [11] and in test [17] was “inactive” in each case. For the same compound, the Potency result in test [18], in [12], in [19], in [13], in [14] and in [20] was “inactive” throughout. Further, the Potency result in test [15] and in test [16] was “inactive” in each case.
On to `COc1ccc(Cl)cc1C(=O)NCCc1ccc(S(=O)(=O)NC(=O)NC2CCCCC2)cc1`, for which the Potency entry in [1], in [2], in [3], in [4], in test [5] and in [6] was “inactive” throughout. The Potency result in [7], in test [8], in test [9], in test [10], in [11] and in [17] was “inactive” in each case. Moreover, the Potency entry in test [18], in test [12], in test [19], in test [14], in test [20] and in [15] was “inactive” each time. Also, the Potency result in test [16] was “inactive”.
Consider `Cc1cc(N)c2ccccc2[n+]1CCCCCCCCCC[n+]1c(C)cc(N)c2ccccc21`, for which the Potency in test [1] was 572 nM (active); in test [2], 510 nM (active); in test [3], 447 nM (active); in test [4], 405 nM (active); in test [5], 405 nM (active); in test [6], 228 nM (active). Also, the Potency in test [7] was 721 nM (active); in test [8] it was 572 nM (active); in test [9], 642 nM (active); in test [11] it was 79.4 nM (active); in test [17] it was 161 nM (active); in test [18], 287 nM (active). In addition, the Potency was 256 nM (active) in test [12]; 63.1 nM (active) in [19]; 2510 nM (active) in [13]; 199 nM (active) in test [14]; 144 nM (active) in [20]; 794 nM (active) in test [15]. For the same compound, the Potency in test [16] is 100 nM (active).
As for `Cn1c(=O)c2c(ncn2CC2OCCO2)n(C)c1=O`, the Potency entry in [1], in test [2], in test [3], in test [4], in test [6] and in [7] was “inactive” each time. For the same compound, the Potency entry in test [8], in test [9], in test [10], in test [11], in test [17] and in [18] was “inactive” in each case. Also, the Potency result in test [12], in test [19], in test [13], in test [14], in test [20] and in test [15] was “inactive” each time. The Potency entry in test [16] is “inactive”.
In the case of `NS(=O)(=O)c1cc2c(cc1Cl)NC(CSCc1ccccc1)=NS2(=O)=O`, the Potency entry in [1], in test [2], in test [3], in [4], in test [5] and in test [6] was “inactive” in each case. In addition, the Potency result in test [7], in [8], in test [9], in test [10], in [11] and in test [17] was “inactive” in each case. The Potency entry in test [18], in test [12], in test [19], in test [13], in [14] and in test [20] was “inactive” throughout. Moreover, the Potency entry in [15] and in test [16] was “inactive” each time.
